Test results: PubChem BioAssay (EPA / NIEHS)
The source made the active and inactive calls. How the source made its calls: active means hit-call score of the fitted dose curve at least 0.9, where 1 is the maximum; inactive means score below 0.9.

How the values were obtained:
[1] = APR_HepG2_CellCycleArrest_24hr: Apredica 24-hour HepG2 Assay for Cell Cycle Arrest (AID 2282905); details: imaging, actives raise or lower the signal;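 further: cell cycle arrest scored as ratio of 2N to 4N nuclear DNA content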
Method in brief: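 Compounds at 0.39–200 uM (0.5% DMSO) for 24 h, then fixed and Hoechst 33342 stained. Cell-cycle analysis of nuclear DNA content by high-content imaging, fitted bidirectionally versus DMSO.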

[2] = APR_HepG2_NuclearSize_24hr: Apredica 24-hour HepG2 Assay for Nuclear Size (AID 2282907); details: high-content imaging, actives raise or lower the signal
Method in brief: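 HepG2 cells exposed 24 h to compounds at 0.39–200 uM (0.5% DMSO), fixed, Hoechst 33342 stained and imaged at 20x; nuclear diameter measured by automated image analysis, fitted bidirectionally against DMSO controls.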

[3] = APR_HepG2_CellLoss_24hr: Apredica 24-hour HepG2 Assay for Cell Loss (AID 2282908); details: high-content imaging;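 on AC50: fit in both directions so a hit may be cell loss or gain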
Method in brief: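 HepG2 cells exposed 24 hr to 0.39–200 uM compound in duplicate at 0.5% v/v final DMSO. Cells fixed in 3.7% formaldehyde and Hoechst 33342-stained. Cell number came from nuclear imaging at 20x. Bidirectional fit versus DMSO.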

[4] = APR_HepG2_MicrotubuleCSK_24hr: Apredica 24-hour HepG2 Assay for Microtubule CSK Stabilty (AID 2282909); details: HepG2 microtubule cytoskeleton imaging, actives raise or lower the signal
Method in brief: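 HepG2 cells were treated 24 hr with compound at 0.39–200 uM in duplicate (0.5% DMSO final), then fixed and permeabilized. Alpha-tubulin immunofluorescence was imaged by high-content microscopy, with bidirectional fitting against DMSO and taxol as positive control.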

[5] = APR_HepG2_MitoticArrest_24hr: Apredica 24-hour HepG2 Assay for Mitotic Arrest (AID 2282910); details: high-content imaging, actives raise or lower the signal
Method in brief: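 Compounds are dosed onto HepG2 cells across ten concentrations up to 200 uM for 24 hr. Cells are then fixed in 3.7% formaldehyde, permeabilised, and labelled for phospho-histone H3 and nuclei; images are scored by cell cycle analysis and fitted bidirectionally relative to DMSO.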

[6] = APR_HepG2_MitoMembPot_24hr: Apredica 24-hour HepG2 Assay for Mitochondrial Membrane Potential (AID 2282911); details: imaging, actives raise or lower the signal
Method in brief: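 Mitochondrial dye uptake (MitoTracker Red CMXRos, 250 nM, 30 min pre-fixation) in HepG2 after 24 hr compound exposure, 0.39–200 uM; ArrayScan images at 20x, activity fitted in both directions relative to DMSO.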

[7] = APR_HepG2_MitoMass_24hr: Apredica 24-hour HepG2 Assay for Mitochondrial Mass (AID 2282912); details: high-content imaging, actives raise or lower the signal
Method in brief: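 HepG2 cells exposed 24 hr to 0.39–200 uM compound, 0.5% v/v DMSO, in duplicate. Stained before fixation with 250 nM MitoTracker Red CMXRos for 30 min, then imaged at 20x with Hoechst nuclei. Fitted in both directions against DMSO.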

[8] = APR_HepG2_p53Act_24hr: Apredica 24-hour HepG2 Assay for p53 Activation (AID 2282913); details: high-content imaging, actives raise or lower the signal;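 further: p53 protein immunofluorescence averaged per cell in HepG2 with Hoechst nuclei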
Method in brief: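 Following 24 hr dosing of HepG2 at 0.39–200 uM, the cells undergo formaldehyde fixation, Triton permeabilization and multiplexed antibody labeling that includes p53 (Cy5). Signal from the imaging is referenced to DMSO solvent controls.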

[9] = APR_HepG2_CellCycleArrest_72hr: Apredica 72-hour HepG2 Assay for Cell Cycle Arrest (AID 2282914); details: high-content imaging, actives raise or lower the signal
Method in brief: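 Using multiplexed high-content imaging, HepG2 nuclei stained with Hoechst 33342 (2 ug/mL) were analysed for DNA content after fixation and permeabilization. Treatment lasted 72 hr across 0.39–200 uM in duplicate with final DMSO 0.5% v/v; DMSO served as negative control.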

[10] = APR_HepG2_CellLoss_72hr: Apredica 72-hour HepG2 Assay for Cell Loss (AID 2282915); details: high-content imaging
Method in brief: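 Cell number comes from Hoechst 33342-labelled nuclei, imaged at 20x after 3.7% formaldehyde fixation. Dosing was 0.39–200 uM, ten concentrations in duplicate, 0.5% DMSO final, for 72 h. Bidirectional fit relative to DMSO baseline.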

[11] = APR_HepG2_MitoMembPot_72hr: Apredica 72-hour HepG2 Assay for Mitochondrial Membrane Potential (AID 2282917); details: imaging, actives raise or lower the signal
Method in brief: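 Membrane potential read by MitoTracker Red CMXRos (250 nM, 30 min, pre-fixation) fluorescence imaging of HepG2 after 72 hr exposure. Ten concentrations, 0.39–200 uM, duplicate wells, 0.5% DMSO; fitted in both directions against DMSO baseline.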

[12] = APR_HepG2_MitoticArrest_72hr: Apredica 72-hour HepG2 Assay for Mitotic Arrest (AID 2282918); details: high-content imaging, actives raise or lower the signal
Method in brief: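 Using high-content imaging of fixed HepG2 cells, phospho-histone H3 signal was measured following a 72 hr incubation with ten-point compound dilutions up to 200 uM. DMSO served as the negative control and baseline for bidirectional curve fitting.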

[13] = APR_HepG2_MicrotubuleCSK_72hr: Apredica 72-hour HepG2 Assay for Microtubule CSK Stabilty (AID 2282919); details: HepG2 microtubule cytoskeleton, high-content imaging, actives raise or lower the signal
Method in brief: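 Read-out is tubulin fluorescence intensity from high-content imaging of HepG2 cells, with nuclei identified by Hoechst 33342. Treatment lasts 72 h at 0.39–200 uM, and curves are fitted bidirectionally against the DMSO negative control.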

[14] = APR_HepG2_P-H2AX_24hr: Apredica 24-hour HepG2 Assay for H2AX Phosphorylation (AID 2282920); details: high-content imaging, actives raise or lower the signal
Method in brief: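 Human HepG2 liver cells, treated 24 hr with test chemicals (0.39–200 uM, final DMSO 0.5% v/v), are fixed and co-stained for phospho-H2A.x and c-Jun with Hoechst. Imaged intensity is fitted in both directions against DMSO controls.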

[15] = APR_HepG2_StressKinase_72hr: Apredica 72-hour HepG2 Assay for Stress Kinase (AID 2282921); details: HepG2 stress kinase (phospho-c-Jun) imaging, actives raise or lower the signal
Method in brief: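 HepG2 cells treated 72 hr with 0.39–200 uM compound, 0.5% v/v DMSO, duplicate wells. After formaldehyde fixation and Triton permeabilization, stained with anti-phospho-c-Jun (1:500) and Cy3 secondary, imaged at 20x. Fitted in both directions against DMSO.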

[16] = APR_HepG2_StressKinase_24hr: Apredica 24-hour HepG2 Assay for Stress Kinase (AID 2282922); details: HepG2 stress kinase (phospho-c-Jun) imaging, actives raise or lower the signal
Method in brief: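 HepG2, 24 hr dosing, 0.39–200 uM in duplicate, 0.5% DMSO; formaldehyde fix (3.7%), 0.5% Triton X-100; anti-phospho-c-Jun + Cy3 secondary, Hoechst counterstain; ArrayScan imaging; bidirectional curve fit vs DMSO baseline.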

[17] = APR_HepG2_p53Act_72hr: Apredica 72-hour HepG2 Assay for p53 Activation (AID 2282923); details: high-content imaging, actives raise or lower the signal;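 further: average cellular p53 protein immunofluorescence intensity in HepG2 cells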
Method in brief: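 HepG2 cells exposed 72 h to 0.39–200 uM in 0.5% DMSO, duplicates. Fixed, permeabilized cells immunostained for p53 (Cy5) with Hoechst; imaged at 20x, fluorescence analyzed bidirectionally against DMSO.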

[18] = APR_HepG2_MitoMass_72hr: Apredica 72-hour HepG2 Assay for Mitochondrial Mass (AID 2282924); details: high-content imaging, actives raise or lower the signal;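 further: MitoTracker Red CMXRos stain intensity per cell imaged as mitochondrial mass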
Method in brief: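 HepG2, 72 hr cmpd, 10 conc 0.39–200 uM in dup, DMSO 0.5% v/v. MitoTracker Red CMXRos 250 nM 30 min pre-fix; formaldehyde 3.7% fix 30 min RT. HCS imaging, gain/loss fit vs DMSO.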

[19] = APR_HepG2_NuclearSize_72hr: Apredica 72-hour HepG2 Assay for Nuclear Size (AID 2282925); details: high-content imaging, actives raise or lower the signal
Method in brief: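 HepG2; cpd 0.39–200 uM, 10 conc, duplicate; 72 h; DMSO 0.5% v/v; fix 3.7% formaldehyde 30 min RT; Triton permeabilization; Hoechst 2 ug/mL; HCS imaging 20x; nuclear diameter; gain/loss fit vs DMSO.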

[20] = APR_HepG2_P-H2AX_72hr: Apredica 72-hour HepG2 Assay for H2AX Phosphorylation (AID 2282916); details: imaging, actives raise or lower the signal;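 further: phospho-histone H2A.x immunostain intensity per cell marking DNA damage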
Method in brief: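 HepG2 cells treated 72 h at 0.39–200 uM, 0.5% DMSO final, duplicates. Formaldehyde-fixed, Triton-permeabilised, immunostained for phospho-H2A.x with Hoechst; fluorescence imaged at 20x, bidirectional fit versus DMSO.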

Measured: AC50

CC1(C)C(=O)NC(=O)N1CO
active: [3] 108 µM | [10] 120 µM | [18] 100 µM
not listed: [20]
inactive: all other assays above

CC1=C(C)S(=O)(=O)CCS1(=O)=O
active: [9] 42.8 µM | [10] 37.4 µM | [12] 33.1 µM | [17] 73.8 µM | [18] 35.9 µM
not listed: [20]
inactive: all other assays above

CC(C)OC(=O)C(C)(C)Oc1ccc(C(=O)c2ccc(Cl)cc2)cc1
active: [9] 100 µM | [10] 103 µM
not listed: [8] | [17]
inactive: all other assays above

CCC(C)N(C)C(=O)c1cc2ccccc2c(-c2ccccc2Cl)n1 (centres undefined)
inactive: [1] | [2] | [4] | [6] | [9] | [13] | [15] | [17] | [19]
active: [3] 64.9 µM | [5] 66.8 µM | [7] 82.4 µM | [8] 66.9 µM | [10] 73.1 µM | [11] 67.7 µM | [12] 65.8 µM | [14] 69.8 µM | [16] 69.2 µM | [18] 66.4 µM

O=C(Oc1ccccc1)c1cccc(C(=O)Oc2ccccc2)c1
active: [10] 113 µM
not listed: [8] | [17]
inactive: all other assays above

CCCCCCCCCCCCCCCCO
not listed: [8] | [17]
inactive: all other assays above

C/C=C/C=C/C(=O)O
active: [9] 71.5 µM | [10] 83.7 µM | [20] 93 µM | [12] 98.2 µM | [18] 47.5 µM | [19] 60.7 µM
not listed: [8] | [17]
inactive: all other assays above

CC(=O)CC(c1ccccc1)c1c(O)c2ccccc2oc1=O (centres undefined)
not listed: [8] | [17]
inactive: all other assays above

CCCCOC(=O)CCCCC(=O)OCCCC
not listed: [8] | [17]
inactive: all other assays above

CCCCCCC(C=O)=Cc1ccccc1
active: [7] 53.5 µM | [9] 57 µM | [10] 50.2 µM
not listed: [8] | [17] | [20]
inactive: all other assays above

O=C1NC(=O)C(c2ccccc2)(c2ccccc2)N1
not listed: [8] | [17]
inactive: all other assays above

O=C(O)c1cccnc1
active: [12] 116 µM
not listed: [8] | [17]
inactive: all other assays above

CC(=O)[C@@]1(O)CC[C@H]2[C@@H]3CCC4=CC(=O)CC[C@]4(C)[C@H]3CC[C@@]21C
not listed: [8] | [17] | [20]
inactive: all other assays above

CC(N)=O
active: [10] 115 µM
not listed: [8] | [17] | [20]
inactive: all other assays above

CCN(CC)CCOc1ccc(C(=C(Cl)c2ccccc2)c2ccccc2)cc1
inactive: [1] | [11] | [15] | [16] | [19]
active: [2] 15.7 µM | [3] 48 µM | [4] 81.2 µM | [5] 10.8 µM | [6] 0.0258 µM | [7] 155 µM | [9] 26.5 µM | [10] 13.7 µM | [12] 11.4 µM | [13] 61.2 µM | [14] 10.5 µM | [18] 77.9 µM

O=C(N[C@@H](c1ccccc1)[C@@H]1CCCCN1)c1cccc(C(F)(F)F)c1Cl
inactive: [6] | [9] | [11] | [13] | [15] | [16] | [19]
active: [1] 18.7 µM | [2] 17.4 µM | [3] 21.7 µM | [4] 11.4 µM | [5] 12.6 µM | [7] 12.6 µM | [10] 15.2 µM | [20] 6.64 µM | [12] 9.47 µM | [14] 14.3 µM | [18] 34.3 µM

O=C(NS(=O)(=O)/C=C/c1cccs1)c1ccc(F)cc1Br
active: [10] 80.8 µM
not listed: [8] | [17] | [20]
inactive: all other assays above
